Sampled rows, rich in hits. Any-hit rate of the full collection: about 2.4%.
STAT1 inh – STAT1 signaling inhibition; inhibition, % at 5.5 µM; actives 0.35% (n = 200,000); NIH 3T3 STAT1-luciferase reporter, IFN-gamma, luminescence;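 active = inhibition above a set limit, the mean inhibition across all tested compounds plus 3 SD, cut at about 34% in these data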;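 also: 0% = IFN-gamma with DMSO and 100% = IFN-gamma with 300 µM nifuroxazide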
HSF1 inh – HSF1 inhibition. NIH3T3-HGL HSE-luciferase, MG132-induced, luminescence 8 h; hits give low values. activity change, negative = inhibition, % at 7.5 µM (by protocol). actives 0.77% (n = 300,000);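 active = more than half of replicate wells show activity change below -50%, luminescence cut by over half; inconclusive = some wells, but at most half, below -50%; inactive = no replicate well below -50%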;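 also: luciferase reports HSF-1 transcriptional activity via heat shock element; 0% = median of DMSO wells and -100% = zero luminescence signal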
HSP90 inh – inhibitors of HSP90 luciferase refolding in rabbit reticulocyte lysate | luciferase refolding luminescence, 3 h | inhibition, % at 5.6 µM | actives 0.91% (n = 290,000);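 active = inhibition above the screen-wide mean plus 3 SD, computed separately per campaign, cut at about 16% in these data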;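 also: 0% = DMSO wells and 100% = 60 µM geldanamycin wells; inhibitors lower the luminescence because luciferase stays unfolded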
PPC-1+TRAIL kill – compounds killing PPC-1 cancer cells with TRAIL present (potentiator screen, no TRAIL-free arm); AID 1443; cell killing (% activity), % at 4 µM or 5 µM; actives 0.41% (n = 220,000); PPC-1 cells + TRAIL, ATPLite viability luminescence;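 active = cell killing above 50% in the first pass at 4 µM, then a duplicate retest at 5 µM averaging 50% or more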;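 also: plate controls were cells with TRAIL plus DMSO for no effect and medium-only wells lacking cells for full effect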
C8 TRAIL sens – sensitizes caspase-8 expressing cells to TRAIL; NB7+C8 cells + TRAIL, ATPlite viability luminescence; inhibition (viability loss, TRAIL sensitization), % at 10 µM; actives 1% (n = 360,000);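 active = compounds causing at least 50% loss of cell viability in the single-dose screen, relative to plate controls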
STAT3 inh-1 – inhibitors of IL-6 induced STAT3 signaling. inhibition, % at 5.5 µM. U3A cells, IL-6 STAT3-luciferase reporter, luminescence; host cell line lacks STAT1. actives 0.89% (n = 190,000). AID 862;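 active = inhibition above the mean inhibition across all screened compounds plus 3 SD, cut at about 44% in these data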;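 also: 0% = DMSO only wells and 100% = 100 µM nifuroxazide control wells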
STAT3 inh-2 – confirmation of STAT3 signaling inhibitors | U3A cells, IL-6 STAT3 luciferase reporter, luminescence; cell line lacks STAT1 | shares compounds with STAT3 inh-1 | actives 45% (n = 1,200) | AID 1265 | inhibition, % at 5.7 µM;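 active = inhibition above the hit cutoff computed for the primary STAT3 screen, cut at about 44% in these data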;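 also: 0% = IL-6 plus DMSO and 100% = IL-6 plus nifuroxazide control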
NFkB inh STAT3ct – counter-screen for STAT3 inhibitors: NF-kappaB inhibition; shares compounds with STAT3 inh-1; HEK293T NF-kB luciferase reporter, TNF-alpha induced; inhibition, % at 5.7 µM; actives 36% (n = 1,200); AID 1308;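 active = inhibition above the mean of solvent-only control wells plus 3 SD, cutoff set per campaign, cut at about 13% in these data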;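 also: 0% = TNF-alpha with DMSO and 100% = TNF-alpha with MG high control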
STAT1 inh STAT3c – inhibits STAT1, counter-screen to STAT3 inhibitors | NIH 3T3 STAT1-luciferase reporter, IFN-gamma induced, luminescence | AID 1317 | shares compounds with STAT3 inh-1 | actives 27% (n = 1,200) | inhibition, % at 5.7 µM;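 active = inhibition above the mean plus 3 SD of solvent-only control wells, limit set per screening run, cut at about 16% in these data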;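 also: 0% = DMSO with IFN-gamma and 100% = nifuroxazide control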
PPC1 cytotox – PPC-1 cell cytotoxicity. shares compounds with PPC-1+TRAIL kill. PPC-1 viability, ATPlite luminescence, overnight. cytotoxicity, % at 5 µM. actives 50% (n = 1,200);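 active = reconfirmed compounds whose average cytotoxicity reaches 50% or more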;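 also: 0% = DMSO-treated cells and 100% = wells holding medium but no cells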
HSP90 inh confirm – HSP90 inhibition, confirmation assay; rabbit reticulocyte lysate, luciferase refolding luminescence, 3 h; shares compounds with HSP90 inh; inhibition, % at 5.9 µM; actives 64% (n = 2,300); AID 1846; in the data active = inhibition above about 18%;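 also: 0% = vehicle wells and 100% = reference inhibitor wells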
FLuc counter – blocks native firefly luciferase in HSP90 counter-screen; AID 1847; shares compounds with HSP90 inh; purified native firefly luciferase, luminescence; actives 48% (n = 2,300); inhibition, % at 5.9 µM;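 active = inhibition above the mean inhibition of all tested sample wells plus 3 SD, cut at about 10% in these data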;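 also: 0% = DMSO with luciferase and 100% = wells lacking luciferase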
Target sequence (P08659 whole entry, looked up): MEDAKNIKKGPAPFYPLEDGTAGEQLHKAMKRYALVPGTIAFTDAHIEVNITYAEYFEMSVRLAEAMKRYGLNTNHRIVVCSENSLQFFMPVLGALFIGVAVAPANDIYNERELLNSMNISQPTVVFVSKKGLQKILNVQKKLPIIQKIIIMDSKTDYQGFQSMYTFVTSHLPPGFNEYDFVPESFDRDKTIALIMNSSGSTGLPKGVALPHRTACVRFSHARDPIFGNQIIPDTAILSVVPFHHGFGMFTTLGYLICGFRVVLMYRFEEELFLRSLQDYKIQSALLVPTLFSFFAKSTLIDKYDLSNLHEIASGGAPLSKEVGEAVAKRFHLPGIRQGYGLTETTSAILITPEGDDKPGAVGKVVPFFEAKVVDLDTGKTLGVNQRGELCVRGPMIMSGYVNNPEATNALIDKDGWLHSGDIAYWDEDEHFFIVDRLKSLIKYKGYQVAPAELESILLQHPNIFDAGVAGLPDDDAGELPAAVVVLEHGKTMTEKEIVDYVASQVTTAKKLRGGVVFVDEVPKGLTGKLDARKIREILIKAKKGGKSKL
Active calls of the source: *; ? = inconclusive; . = no result given.

SMILES	STAT1 inh	HSF1 inh	HSP90 inh	PPC-1+TRAIL kill	C8 TRAIL sens	STAT3 inh-1	STAT3 inh-2	NFkB inh STAT3ct	STAT1 inh STAT3c	PPC1 cytotox	HSP90 inh confirm	FLuc counter
Cc1ccc(-c2c[n+]3c(n2-c2ccccc2)CCC3)cc1	.	-3.9	1.9	33.3	3.5	.	.	.	.	.	.	.
CCCc1ccc(-c2cc(C(=O)N/N=C/c3ccc([N+](=O)[O-])o3)c3ccccc3n2)cc1	24.0	-9.6	14.3	76.7*	86.2*	47.7*	8.6	5.2	-17.4	76.2*	.	.
O=C(Nc1cccnc1N1CCOCC1)c1cc2ccccc2oc1=O	.	3.9	.	-2.7	-0.4	.	.	.	.	.	.	.
CCCCSc1ccc2nc(-c3ccc(C#N)cc3)cn2c1	-34.6	29.0	-1.1	18.7	12.2	12.7	.	.	.	.	.	.
Cc1cccc(C)c1-c1ccc(CN2C(CC(C)C)C(=O)N(Cc3cn(CC4CCCCC4)nn3)CCS2(=O)=O)cc1 (stereo not given)	.	.	.	.	32.7	.	.	.	.	.	.	.
O=C(Nc1ccc(N2CCOCC2)cc1)c1cn2ccccc2n1	28.0	7.1	13.7	81.5*	81.3*	76.4*	37.2	-4.0	-25.5	82.5*	.	.
COc1cc2c(cc1OC)C(C1C(=O)CC(C)(C)CC1=O)N(C(=O)CCl)CC2 (stereo not given)	1.8	-6.1	1.2	11.5	-10.8	-4.8	.	.	.	.	.	.
Cc1ccn2cc(-c3ccc4c(c3)NC(=O)CO4)nc2c1	-18.2	5.1	12.6	46.5	28.5	45.7*	18.8	-25.1	-75.6	40.7	.	.
O=C(N/N=C/c1ccc2ncccc2c1)c1ccco1	28.1	-6.9	31.1*	67.7*	80.4*	67.4*	32.1	7.7	-41.9	70.4*	.	.
COc1ccc(C(=O)NC2CC(C)(C)NC(C)(C)C2)cc1S(=O)(=O)N1CCOCC1	.	.	.	.	-5.4	.	.	.	.	.	.	.
N#Cc1cc2c(nc1SCC(=O)Nc1sc3c(c1C#N)CCC3)CCC2	-12.7	13.2	1.3	20.0	5.8	-3.3	.	.	.	.	.	.
Cc1ccc(-c2nc3cc(N)ccc3o2)cc1	-26.9	9.6	8.8	63.4*	69.8*	59.4*	17.0	-15.7	-119.6	60.8*	.	.
O=C1NC(=O)c2c(Br)c(Br)c(Br)c(Br)c21	.	.	.	.	-0.5	.	.	.	.	.	.	.
CS(=O)(=O)c1ccc2nc(NC(=O)c3cccs3)sc2c1	13.0	.	18.4*	75.2*	80.7*	58.6*	17.3	-7.4	-59.8	76.1*	36.7*	23.0*
Cc1ccc2nc(NC(=O)c3cccs3)sc2c1	-29.9	.	18.8*	51.7*	61.3*	70.1*	33.9	-6.8	-128.7	54.0*	40.1*	37.9*
Cc1cc(C(=O)CSc2nnc(N)s2)c(C)n1Cc1cccs1	-12.2	-9.9	28.5*	35.7	69.5*	50.7*	35.8	8.0	-46.2	.	64.8*	59.4*
CCOC(=O)c1c(N)sc(C(=O)Nc2ccc3c(c2)OCO3)c1C	24.2	-3.4	41.1*	71.1*	78.5*	85.2*	31.0	17.4*	-62.1	76.7*	69.0*	58.7*
O=C1C(=C2SCCCS2)CC/C1=C\c1ccc(F)cc1	30.7	-74.8*	53.8*	90.2*	84.2*	114.9*	92.6*	81.4*	-1.5	89.5*	92.5*	86.2*
COC(=O)c1cn[nH]c1NC(=S)Nc1ccc(C)cc1Cl	-76.5	-22.7	35.5*	18.5	6.9	50.0*	10.0	-24.4	-170.1	.	40.8*	40.7*
CCCCC1Cc2[nH][nH]c(=O)c2C(c2ccc(Cl)cc2)O1 (stereo not given)	.	.	.	.	-28.3	.	.	.	.	.	.	.
CCN(CC)C(=O)C1=C(C)NC(=S)NC1c1ccc(C)s1 (stereo not given)	7.8	-3.5	3.5	-6.3	4.1	6.2	.	.	.	-12.8	.	.
O=C(CCCOc1ccccc1)N1CCCCC1	-0.8	-19.1	34.0*	-11.5	3.6	48.2*	7.0	-8.0	-74.4	.	65.8*	52.5*
CCOC(=O)c1c(S(=O)(=O)N2CCCC2)c(C)n(C)c1C	.	-4.6	-7.3	.	-7.5	.	.	.	.	.	.	.
COc1cc(N/N=C/c2ccc(N(C)C)cc2)ncn1	33.5	-10.4	15.7	69.3*	76.7*	61.2*	8.5	-0.3	-103.2	69.1*	.	.
COc1cccc(/C=C/C(=O)Nc2ccc3c(c2)OCCO3)c1OC	24.6	17.8	21.3*	70.5*	80.5*	65.8*	11.7	-20.2	-110.3	66.4*	.	.
SMILES	STAT1 inh	HSF1 inh	HSP90 inh	PPC-1+TRAIL kill	C8 TRAIL sens	STAT3 inh-1	STAT3 inh-2	NFkB inh STAT3ct	STAT1 inh STAT3c	PPC1 cytotox	HSP90 inh confirm	FLuc counter
CC(C)(C)NC(=O)C(c1ccc(C#N)cc1)n1c(=O)c(-c2ccco2)nc2ccccc21 (stereo not given)	.	.	.	.	10.5	.	.	.	.	.	.	.
c1ccc(-c2cn3c4c(sc3n2)CCCC4)cc1	26.8	35.9	33.4*	82.0*	84.6*	82.4*	58.7*	49.9*	11.7	83.0*	82.8*	80.3*
Cc1ccccc1Nc1nc(N)c2ccccc2n1	-8.4	.	18.4*	58.0*	63.4*	61.1*	17.6	-27.1	-70.0	54.0*	.	.
C/C(=N\NC(=O)c1ccc(Cl)cc1)c1cccs1	26.3	13.9	3.0	62.5*	75.0*	58.7*	17.7	-13.4	-64.5	64.1*	.	.
CCc1nc2c(OCc3ccc(Cl)cc3Cl)cccn2c1N(C)C(C)=O	.	.	.	.	-6.3	.	.	.	.	.	.	.
COc1cc(Cl)c(C)cc1NC(=O)c1ccc2c(SCC(=O)O)c3c(nc2c1)CCCC3	-0.6	2.0	-1.1	-1.6	-2.2	5.0	.	.	.	.	.	.
CCCOc1ccc2c(=O)c(N3C(=O)c4ccccc4C3=O)c(C)oc2c1	0.2	-8.9	-0.2	-16.0	-6.2	9.1	.	.	.	-10.5	.	.
O=C(Nc1cccnc1Cl)c1ccc2c(Cl)c3c(nc2c1)CCC3	-36.9	9.1	2.1	63.0*	75.7*	56.3*	11.8	-38.7	-95.8	64.9*	.	.
Cc1nc(-c2coc3cc(O)c(C)cc3c2=O)cs1	10.7	2.5	18.1*	12.5	60.2*	52.7*	27.7	-0.2	-79.9	.	52.2*	51.3*
COc1ccc2nc(NC(=O)c3ccoc3C)sc2c1	-2.5	5.2	22.4*	9.2	39.5	63.3*	28.5	-16.3	-104.3	.	41.4*	30.1*
